Screens (PubChem BioAssay)
PI5P4Ka inh: PI5P4K alpha (human) kinase inhibition. PI5P4Kalpha enzyme, ADP-Glo luminescence, 60 min; hits give low values. max response, %. 330,000 tested, 1.2% active. P48426; active means max response of -50% or lower; inconclusive means between -30% and -50%; inactive means -30% or higher; further: value at the top dose of about 77 µM; on the % scale 0 is the no-effect control and ±100 the full control effect
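Luminescence from ADP-Glo served as readout of PI5P4Kalpha activity in a qHTS format. Reaction: enzyme, substrate, compound, ATP at 5 microM final, 60 min at RT.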
POLB inh: inhibitors of human DNA polymerase beta. P06746. Pol beta primer extension/strand displacement, fluorescence kinetic. Potency, µM (highest dose often 114 µM), for inactives: top-dose activity change, negative = inhibition, actives largely listed as inhibitors. 340,000 tested, 1.3% active. AID 485314; further: potency means the concentration at half of the fitted maximal effect; on the % scale 0 is the no-effect control and ±100 the full control effect
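Preincubation: enzyme (10 nM) with compound, 15 min, RT. Reaction: substrate added to 50 nM final. Reads: 0 and 10 min. Analysis: normalized, Hill fit.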
POLI inh: inhibitors of human DNA polymerase iota. Potency, µM (doses to about 115 µM), without a hit: at the top dose activity, negative = inhibition, usual class: inhibitors. Pol iota fluorescent replication assay, 10 min. AID 588590. Q9UNA4. 390,000 tested, 1% active; further: potency means the concentration at half of the fitted maximal effect
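Pol iota at 10 nM preincubated 15 min with compounds at room temperature; reaction started with fluorescent substrate, 50 nM final. Fluorescence read kinetically at 0 and 10 min; buffer-only wells as negative control.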
WRN inhibitor: inhibitors of human WRN helicase | Q14191 | WRN helicase unwinding, fluorescent forked duplex, kinetic | Potency, µM (titrated, usually from 114 µM), without a hit: at the top dose activity change, negative = inhibition, hits mostly inhibitors | 360,000 tested, 0.46% active | AID 651768; further: potency means the concentration at half of the fitted maximal effect; on the % scale 0 is the no-effect control and ±100 the full control effect; nearly all actives have a fitted effect of over 55% in size
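Kinetic red-fluorescence monitoring (525/598 nm) tracks WRN helicase activity after 100 nM fluorophore-quencher forked duplex and 2 mM ATP are added to 20 nM enzyme pretreated 15 min at room temperature with compound.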
Pol kappa inh-1: blocks human DNA polymerase kappa activity | purified Pol kappa, fluorescent DNA synthesis assay, 10 min | AID 588579 | Potency, µM (series often up to 107 µM), for inactives: at the highest dose activity, negative = inhibition, usual class: inhibitors | Q9UBT6 | 400,000 tested, 0.53% active; further: potency means the concentration at half of the fitted maximal effect; on the % scale 0 is the no-effect control and ±100 the full control effect
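Pol kappa 10 nM + cpd, 15 min RT; start w/ substrate 50 nM final; fluorescence kinetic read, 0 and 10 min. Neg ctrl: buffer, no enzyme.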
Pol eta inh-1: blocks human DNA polymerase eta activity; Q9Y253; recombinant Pol eta, fluorescent DNA replication assay; Potency, µM (series often up to 114 µM), inactives show at the highest dose activity change, negative = inhibition, usual class: inhibitors; 390,000 tested, 1.2% active; further: potency means the concentration at half of the fitted maximal effect; on the % scale 0 is the no-effect control and ±100 the full control effect
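Fluorescent replication assay: 50 nM final substrate added after a 15 min room-temperature compound preincubation with 10 nM enzyme. Signal taken at 0 min and again at 10 min.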
GALK confirm: galactokinase (human) inhibition, confirmation; shares compounds with Pol eta inh-1; purified GALK, Kinase-Glo ATP depletion luminescence; Potency, µM (series often up to 115 µM), without a hit: top-dose activity, negative = inhibition, usual class: inhibitors; 150 tested, 70% active
Redox cycling: redox cycling activity in phenol red-HRP assay; Phenol red-HRP H2O2 redox cycling, absorbance 600 nm; shares compounds with Pol eta inh-1; Potency, µM (highest dose often 115 µM), inactives show top-dose activity change, negative = H2O2 signal, usual class: inhibitors; AID 2035; 150 tested, 40% active
HEK293 tox: reduces HEK-293 cell viability in GALK counter-screen; shares compounds with Pol eta inh-1; HEK-293 viability, ATP luminescence (CellTiter-Glo), 24/48 h; Potency, µM (doses to about 46.1 µM), without a hit: top-dose activity change, negative = cytotoxicity, actives largely listed as inhibitors; 170 tested, 10% active; AID 2547; further: potency means the concentration at half of the fitted maximal effect; on the % scale 0 is the no-effect control and ±100 the full control effect
Pol kappa inh-2: confirmation of human DNA polymerase kappa inhibitors | purified Pol-kappa, fluorescent strand-displacement substrate | AID 720501 | shares compounds with Pol eta inh-1 | 920 tested, 76% active | Potency, µM, most hits filed as inhibitors; further: potency means the concentration at half of the fitted maximal effect
Pol eta inh-2: Pol eta (human) inhibition, cherry-pick confirmation. shares compounds with Pol eta inh-1. Pol eta primer extension, TAMRA/BHQ fluorescence, 10 min. Potency, µM, hits mostly inhibitors. 2,600 tested, 64% active. AID 720502; further: potency means the concentration at half of the fitted maximal effect
An asterisk follows results filed as active; ? = inconclusive; . = no result shown; [ ] = another dose, or the depositor's remark. Hits are enriched below; roughly 2.8% of the tested compounds scored in any of these assays. Unless noted, the call rests on the fitted dose curve; in most records, active means well fitted curve in the direction sought with a large enough effect; inconclusive means small, poorly fitted or top-dose-only effect, or another doubt; inactive means no such curve, though single readings can be large; an effect the other way counts as inactive or inconclusive.

SMILES | PI5P4Ka inh | POLB inh | POLI inh | WRN inhibitor | Pol kappa inh-1 | Pol eta inh-1 | Pol eta inh-2 | others
CC(=O)Nc1sc2c(c1-c1nc3ccccc3s1)CNC2 | . | . | . | . | . | . | ?
Cc1cc(/C=C\c2nc(O)c([N+](=O)[O-])c(=O)[nH]2)c(C)n1-c1ccccc1 | -62.9* | 25.1µM* | 28.2µM* | ? | 89.1µM* | 22.4µM* | ?
COC(=O)c1ccccc1NC(=O)COc1ccccc1[N+](=O)[O-] | -2.6 | 26.2% | 63.1% | -6.7% | 4.0% | 1.5% | .
Cc1ccc(/C=C2\Oc3c(ccc(O)c3CN3CCN(CCO)CC3)C2=O)cc1 | 6.0 | 14.1% | -9.3% | -11.6%[57.1 µM] | -21.6% | 0.7% | .
COc1ccc(Br)cc1/C=C/C(=O)NC(=S)Nc1ccc(Cl)c(C(=O)O)c1 | -10.2 | 12.5% | 17.3% | -4.8%[11.6 µM] | 2.1% | 25.1µM* | . | Pol kappa inh-2=?
Cc1c(Cc2ccccc2)c(=O)[nH]c(=O)n1C | -9.2 | . | 50.8% | 7.8% | -10.5% | -7.6% | .
Cc1ccc(S(=O)(=O)NC(=O)C2(C)CCN2C(=O)c2cccc(F)c2)nc1 (stereo unspecified) | -0.5 | . | . | -8.3%[57.1 µM] | . | . | .
CCOc1cc(CNc2ccc(O)cc2)cc(Br)c1OCc1ccccc1F | 4.1 | -13.8% | -101.2% | -35.7% | -4.3% | -24.4% | .
COc1ccc(CN(Cc2ccccc2)C(=O)c2ccncc2)cc1COc1ccc(NC(C)=O)cc1 | . | . | -5.8% | . | 1.0% | . | .
O=c1c2ccccc2nc2c3ccccc3c(NCc3ccccn3)nn12 | 2.7 | ? | 17.0% | -19.0%[11.6 µM] | -11.0% | ? | 47.8* | Pol kappa inh-2=26.7*
Cc1cc(/C=C2\SC(=S)NC2=O)c(C)n1-c1ccc(O)cc1 | -83.1* | 50.1µM* | ? | ? | ? | 50.1µM* | . | Pol kappa inh-2=?
Cc1csc(=O)n1CCC(=O)OCC(=O)Nc1ncc(Cl)cc1Cl | -21.8 | . | ? | -35.2% | ? | 22.4µM* | ? | Pol kappa inh-2=21.2*
COC(=O)C1=C(O)/C(=C\c2ccc(CNS(=O)(=O)c3ccc(Cl)cc3)o2)N=C1C | -20.7 | 25.1µM* | ? | ? | 79.4µM* | ? | ?
COc1ccc(C2=NN(C(=O)CCCC(=O)O)C(c3cn(-c4ccccc4)nc3-c3ccccc3)C2)cc1 (stereo unspecified) | 12.8 | ? | 20µM* | 0.299µM* | ? | -20.0% | ? | Pol kappa inh-2=0.377*
O=C(CCCOc1ccc(Cl)cc1Cl)NCCc1ccccn1 | 0.1 | 36.1% | 67.9% | -7.1% | -9.6% | -7.6% | .
CN(C)c1ccc(N=Nc2ccc(/C=C/c3ccnc4ccccc34)cc2)cc1 | . | . | ? | . | -20.1% | . | .
COc1ccc(-c2cc(C(=O)Oc3ccc(Br)cc3)c3ccccc3n2)cc1 | . | 25.3% | 41.4% | . | 4.3% | -18.6% | .
CCS(=O)(=O)C1=NN2C(=N)/C(=C\c3ccc(OS(=O)(=O)c4ccccc4)cc3)C(=O)N=C2S1 | -78.6* | ? | ? | -25.8% | -32.5% | 44.7µM* | . | GALK confirm=37.5µM*;Redox cycling=3.0%;HEK293 tox=4.4%
CS(=O)(=O)C1=NSC2=NC(=O)/C(=C\c3ccc(OS(=O)(=O)c4ccccc4)cc3)C(=N)N21 | -62.5* | ? | -45.4% | -16.6%[11.6 µM] | 2.7% | 50.1µM* | . | GALK confirm=33.5µM*;Redox cycling=-19.8%;HEK293 tox=2.0%
Cc1ccnc(NC(=O)COC(=O)c2ccc(F)cc2F)n1 | -9.7 | 1.4% | ? | -21.4% | -44.0% | 44.7µM* | ?
N#Cc1c(NC(=O)COC(=O)c2ccc(O)cc2O)sc2c1CCC2 | ? | . | ? | -12.3%[11.6 µM] | 79.4µM* | 20µM* | ?
CN(C)c1ccc(/C=C/c2nccc3ccccc23)cc1 | . | . | 21.1% | . | -13.7% | . | .
COc1cccc(NC(=S)NC(=O)/C=C/c2ccco2)c1 | -54.5* | 39.8µM* | 28.2µM* | ? | ? | 44.7µM* | 47.8* | Pol kappa inh-2=16.8*
COc1ccc(N2CC(NC(=O)/C=C\c3ccc(OC)c(OC)c3)CC2=O)cc1 (stereo unspecified) | . | 26.5% | 1.8% | . | -11.4%[60.1 µM] | -5.6% | .
CCOC(=O)C1(Cc2cccc(F)c2)CCN(C(=O)COC)CC1 | 1.6 | 11.4% | -2.9% | 3.9% | 0.3% | 1.1% | . | GALK confirm=-2.6%;Redox cycling=0.2%;HEK293 tox=-19.5%
SMILES | PI5P4Ka inh | POLB inh | POLI inh | WRN inhibitor | Pol kappa inh-1 | Pol eta inh-1 | Pol eta inh-2 | others
Cc1nc(NC(=O)c2ccccc2)sc1-c1cc(C(=O)N2CCOCC2)nn1CCO | 2.3 | . | . | 5.4% | . | . | .
O=S(=O)(NCc1cccs1)c1ccc(Br)s1 | . | 17.9% | . | . | . | . | . | GALK confirm=-9.1%;Redox cycling=0.2%;HEK293 tox=12.8%
COc1ccc(CN(C)C(=O)/C=C/[C@H]2O[C@@H](n3cnc4c(N)ncnc43)[C@H](O)[C@@H]2O)cc1OC | 1.7 | . | . | 2.3% | . | . | .
CCc1ccc(OCC(=O)N/N=C\c2ccco2)c([N+](=O)[O-])c1 | ? | ? | 20µM* | ? | 79.4µM* | ? | ?
Cc1ccc(S(=O)(=O)/N=C2/NC(=O)/C(=C\c3cc(Br)cc(Br)c3O)S2)cc1 | -78.2* | ? | ? | 20µM* | -35.0% | 22.4µM* | . | GALK confirm=23.7µM*;Redox cycling=-1.6%;HEK293 tox=7.6%
COc1ccc(-n2c(C)cc(/C=C/c3nc(O)c([N+](=O)[O-])c(=O)[nH]3)c2C)cc1 | -51.7* | -4.6% | ? | -15.7%[57.1 µM] | 50.1µM* | 20µM* | ?
C=C1C(=O)OC2C1CCC(C)C1C=CC(=O)C12C (stereo unspecified) | -8.2 | . | 44.7µM* | -18.8% | -38.6% | 14.1µM* | ?
